Holding throughout (parameters): scale not given: direction of the effect not stated beside the values
The target in assay [1] is Protein translocase subunit SecA (Escherichia coli (strain K12)) (UniProt P10408). Put plainly: Assay to Identify E. coli SecA ATPase Inhibitors. Conditions: 30 µM. The assay is classed as functional.
The target of assay [2] is T1, Ubiquitin-activating enzyme e1, putative (Leishmania donovani (strain BPK282A1)) (UniProt E9BSI1).
T1 sequence (whole entry): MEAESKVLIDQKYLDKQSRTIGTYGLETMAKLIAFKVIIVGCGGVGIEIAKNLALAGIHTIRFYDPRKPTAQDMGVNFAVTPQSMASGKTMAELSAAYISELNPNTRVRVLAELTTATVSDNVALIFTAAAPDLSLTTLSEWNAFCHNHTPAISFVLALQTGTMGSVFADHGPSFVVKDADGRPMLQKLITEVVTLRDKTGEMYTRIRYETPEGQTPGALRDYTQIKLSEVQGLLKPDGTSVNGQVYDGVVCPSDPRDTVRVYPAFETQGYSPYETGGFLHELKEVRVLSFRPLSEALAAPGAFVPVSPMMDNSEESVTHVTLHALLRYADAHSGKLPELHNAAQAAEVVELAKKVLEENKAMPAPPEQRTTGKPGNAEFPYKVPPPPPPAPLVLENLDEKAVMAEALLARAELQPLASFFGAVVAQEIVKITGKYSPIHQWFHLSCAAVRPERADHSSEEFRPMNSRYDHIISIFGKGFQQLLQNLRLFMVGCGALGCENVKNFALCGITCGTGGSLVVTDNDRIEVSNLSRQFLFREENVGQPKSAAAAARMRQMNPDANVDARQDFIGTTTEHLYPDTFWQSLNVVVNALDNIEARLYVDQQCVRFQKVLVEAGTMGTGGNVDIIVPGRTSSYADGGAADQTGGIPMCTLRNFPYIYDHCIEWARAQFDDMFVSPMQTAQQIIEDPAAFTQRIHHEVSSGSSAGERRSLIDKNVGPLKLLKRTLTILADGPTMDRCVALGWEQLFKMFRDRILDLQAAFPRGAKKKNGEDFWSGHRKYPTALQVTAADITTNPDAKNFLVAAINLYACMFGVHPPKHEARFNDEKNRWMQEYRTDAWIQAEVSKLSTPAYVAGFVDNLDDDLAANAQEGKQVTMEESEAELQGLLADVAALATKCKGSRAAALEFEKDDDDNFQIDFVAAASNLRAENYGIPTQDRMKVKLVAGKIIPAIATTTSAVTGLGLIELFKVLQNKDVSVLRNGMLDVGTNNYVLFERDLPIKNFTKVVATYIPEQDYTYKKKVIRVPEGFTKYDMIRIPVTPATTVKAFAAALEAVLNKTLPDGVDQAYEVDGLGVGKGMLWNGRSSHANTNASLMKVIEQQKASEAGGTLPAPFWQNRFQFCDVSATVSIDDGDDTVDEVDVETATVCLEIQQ
Put plainly: Leishmania donovani Ubiquitin Activating Enzyme (LdE1). Conditions: 30 µM. The class given is functional.

Assay [3] addresses Sialic acid-binding Ig-like lectin 9 (Homo sapiens) (UniProt Q9Y336). Put plainly: Hs-Siglec9 ALPHAscreen SOP 20170721. Particulars: 10 µM.
Assay [4] concerns Trypanosoma cruzi. The experiment in a line: Trypanosoma cruzi phosphomannomutase and mannose-1-phosphate guanylyltransferase assay. The class given is functional. Conditions: 10 µM.
For assay [5], the target named is T2, Arginase-2, mitochondrial (Homo sapiens) (UniProt P78540).
T2 sequence (whole entry): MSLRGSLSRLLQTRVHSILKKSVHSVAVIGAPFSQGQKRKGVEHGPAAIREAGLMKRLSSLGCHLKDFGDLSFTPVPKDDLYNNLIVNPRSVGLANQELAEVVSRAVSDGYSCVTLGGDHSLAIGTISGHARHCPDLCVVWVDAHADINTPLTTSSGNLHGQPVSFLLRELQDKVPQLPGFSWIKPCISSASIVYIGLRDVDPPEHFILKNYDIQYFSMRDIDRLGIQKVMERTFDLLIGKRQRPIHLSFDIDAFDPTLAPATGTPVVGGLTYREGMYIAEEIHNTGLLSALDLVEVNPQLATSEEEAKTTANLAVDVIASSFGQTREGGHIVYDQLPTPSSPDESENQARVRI
The experiment in a line: in vitro enzyme assay to detect the production of urea directly proportional to the activity of Arginase II. Note: in the data most compounds retested in dose-response had high values. The class given is functional. Particulars: 33.3 µM.

Assay [6] concerns the target T3, Proteasome subunit beta (Trypanosoma cruzi) (UniProt O96673).
T3 sequence (whole entry): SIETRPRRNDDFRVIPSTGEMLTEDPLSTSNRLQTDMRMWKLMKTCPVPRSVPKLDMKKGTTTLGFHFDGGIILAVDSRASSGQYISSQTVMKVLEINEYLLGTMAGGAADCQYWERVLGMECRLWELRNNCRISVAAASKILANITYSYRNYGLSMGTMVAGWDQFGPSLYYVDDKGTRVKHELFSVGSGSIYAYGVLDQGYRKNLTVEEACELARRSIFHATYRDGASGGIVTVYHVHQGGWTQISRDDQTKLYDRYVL
The experiment in a line: Trypanosoma cruzi proteasome chymotrypsin-like activity (TcProtChymo) assay. Note: in the data most compounds retested in dose-response had high values. The assay is classed as functional. Conditions: 9.37 µM.

Assay [7] is filed under the species Homo sapiens. Put plainly: To identify inhibition of the IFN signalling (Jak-Stat) pathway via expression of an eGFP reporter gene under the control of an IFN-stimulated response element (ISRE) containing MxA promoter. The class given is functional. Conditions: 30 µM. (A reporter such as luciferase makes a cellular process visible.)
In assay [8] the target is T4, Tyrosyl-tRNA synthetase, putative (Trypanosoma cruzi (strain CL Brener)) (UniProt Q4DSP6).
T4 sequence (whole entry): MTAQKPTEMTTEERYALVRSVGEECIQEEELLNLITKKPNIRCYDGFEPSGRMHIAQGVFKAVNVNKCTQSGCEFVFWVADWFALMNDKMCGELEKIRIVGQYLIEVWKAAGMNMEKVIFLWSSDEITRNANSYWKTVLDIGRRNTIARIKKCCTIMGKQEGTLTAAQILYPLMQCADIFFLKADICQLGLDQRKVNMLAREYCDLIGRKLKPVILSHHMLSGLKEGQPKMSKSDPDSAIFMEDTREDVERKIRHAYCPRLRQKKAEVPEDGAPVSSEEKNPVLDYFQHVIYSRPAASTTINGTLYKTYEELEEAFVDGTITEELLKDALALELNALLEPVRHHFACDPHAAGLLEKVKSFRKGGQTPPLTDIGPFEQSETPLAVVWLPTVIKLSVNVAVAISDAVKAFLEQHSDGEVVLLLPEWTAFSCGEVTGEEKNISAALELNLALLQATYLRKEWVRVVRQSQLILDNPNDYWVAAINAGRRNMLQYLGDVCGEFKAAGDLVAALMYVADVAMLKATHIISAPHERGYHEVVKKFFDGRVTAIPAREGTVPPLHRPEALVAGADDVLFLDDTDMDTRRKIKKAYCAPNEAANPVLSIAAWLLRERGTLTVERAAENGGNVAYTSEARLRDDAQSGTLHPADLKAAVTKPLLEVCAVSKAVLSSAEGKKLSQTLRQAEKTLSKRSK
Put plainly: Trypanosoma cruzi tyrosyl tRNA synthetase (TcYRS) _High Tyrosine SOP. Note: in the data most compounds retested in dose-response had high values. The class given is functional. Particulars: 30 µM.

The target of assay [9] is T4, Tyrosyl-tRNA synthetase, putative (Trypanosoma cruzi (strain CL Brener)). The experiment in a line: Trypanosoma cruzi tyrosyl tRNA synthetase (TcYRS) SOP. The class given is functional. Particulars: 30 µM.
Assay [10] has as its target Chromo domain-containing protein 1 (Saccharomyces cerevisiae (strain ATCC 204508 / S288c) (Baker's yeast)) (UniProt P32657). Put plainly: ScCHD-1 Enzyme Inhibition Assay. Note: in the data most compounds retested in dose-response had high values. The class given is functional. Conditions: 30 µM.

For some of these results: Potency and affinity values are given separately.

Sequence of Sialic acid-binding Ig-like lectin 9 (Homo sapiens) (Q9Y336 whole entry): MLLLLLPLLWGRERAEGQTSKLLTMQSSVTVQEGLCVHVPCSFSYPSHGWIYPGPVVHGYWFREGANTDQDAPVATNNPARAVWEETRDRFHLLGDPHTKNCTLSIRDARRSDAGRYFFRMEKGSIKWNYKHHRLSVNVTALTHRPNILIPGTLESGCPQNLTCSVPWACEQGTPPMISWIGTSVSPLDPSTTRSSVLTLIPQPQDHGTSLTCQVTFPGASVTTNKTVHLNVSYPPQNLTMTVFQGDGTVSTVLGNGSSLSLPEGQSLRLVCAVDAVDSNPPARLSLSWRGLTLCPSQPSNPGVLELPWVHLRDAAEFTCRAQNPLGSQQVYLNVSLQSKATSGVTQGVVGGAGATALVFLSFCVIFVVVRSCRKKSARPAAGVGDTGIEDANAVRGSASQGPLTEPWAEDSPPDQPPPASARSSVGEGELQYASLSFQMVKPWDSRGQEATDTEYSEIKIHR
Sequence of Protein translocase subunit SecA (Escherichia coli (strain K12)) (P10408 whole entry): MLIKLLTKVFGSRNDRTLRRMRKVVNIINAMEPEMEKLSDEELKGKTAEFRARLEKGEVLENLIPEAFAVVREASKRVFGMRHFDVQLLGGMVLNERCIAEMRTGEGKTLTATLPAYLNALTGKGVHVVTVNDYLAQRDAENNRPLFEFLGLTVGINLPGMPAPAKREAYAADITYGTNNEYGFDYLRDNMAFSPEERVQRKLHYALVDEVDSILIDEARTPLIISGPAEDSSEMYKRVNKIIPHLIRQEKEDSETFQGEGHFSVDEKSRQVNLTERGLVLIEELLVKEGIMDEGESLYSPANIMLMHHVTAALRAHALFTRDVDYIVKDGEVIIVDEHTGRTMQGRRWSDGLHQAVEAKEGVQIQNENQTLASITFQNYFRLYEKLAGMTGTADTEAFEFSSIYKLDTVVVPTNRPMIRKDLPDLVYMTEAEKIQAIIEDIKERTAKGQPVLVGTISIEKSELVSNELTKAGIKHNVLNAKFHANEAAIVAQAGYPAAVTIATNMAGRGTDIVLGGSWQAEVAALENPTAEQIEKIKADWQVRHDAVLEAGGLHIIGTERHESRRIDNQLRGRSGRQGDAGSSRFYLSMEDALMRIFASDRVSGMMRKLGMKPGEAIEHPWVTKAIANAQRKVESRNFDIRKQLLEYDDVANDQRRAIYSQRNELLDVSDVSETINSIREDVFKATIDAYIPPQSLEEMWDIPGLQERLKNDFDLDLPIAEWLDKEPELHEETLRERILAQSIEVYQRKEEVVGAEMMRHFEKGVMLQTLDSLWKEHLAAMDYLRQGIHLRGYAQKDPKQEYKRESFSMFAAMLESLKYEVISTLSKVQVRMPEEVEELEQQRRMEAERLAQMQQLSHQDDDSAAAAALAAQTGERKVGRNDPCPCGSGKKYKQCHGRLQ
Sequence of Chromo domain-containing protein 1 (Saccharomyces cerevisiae (strain ATCC 204508 / S288c) (Baker's yeast)) (P32657 whole entry, the tested form may be a part): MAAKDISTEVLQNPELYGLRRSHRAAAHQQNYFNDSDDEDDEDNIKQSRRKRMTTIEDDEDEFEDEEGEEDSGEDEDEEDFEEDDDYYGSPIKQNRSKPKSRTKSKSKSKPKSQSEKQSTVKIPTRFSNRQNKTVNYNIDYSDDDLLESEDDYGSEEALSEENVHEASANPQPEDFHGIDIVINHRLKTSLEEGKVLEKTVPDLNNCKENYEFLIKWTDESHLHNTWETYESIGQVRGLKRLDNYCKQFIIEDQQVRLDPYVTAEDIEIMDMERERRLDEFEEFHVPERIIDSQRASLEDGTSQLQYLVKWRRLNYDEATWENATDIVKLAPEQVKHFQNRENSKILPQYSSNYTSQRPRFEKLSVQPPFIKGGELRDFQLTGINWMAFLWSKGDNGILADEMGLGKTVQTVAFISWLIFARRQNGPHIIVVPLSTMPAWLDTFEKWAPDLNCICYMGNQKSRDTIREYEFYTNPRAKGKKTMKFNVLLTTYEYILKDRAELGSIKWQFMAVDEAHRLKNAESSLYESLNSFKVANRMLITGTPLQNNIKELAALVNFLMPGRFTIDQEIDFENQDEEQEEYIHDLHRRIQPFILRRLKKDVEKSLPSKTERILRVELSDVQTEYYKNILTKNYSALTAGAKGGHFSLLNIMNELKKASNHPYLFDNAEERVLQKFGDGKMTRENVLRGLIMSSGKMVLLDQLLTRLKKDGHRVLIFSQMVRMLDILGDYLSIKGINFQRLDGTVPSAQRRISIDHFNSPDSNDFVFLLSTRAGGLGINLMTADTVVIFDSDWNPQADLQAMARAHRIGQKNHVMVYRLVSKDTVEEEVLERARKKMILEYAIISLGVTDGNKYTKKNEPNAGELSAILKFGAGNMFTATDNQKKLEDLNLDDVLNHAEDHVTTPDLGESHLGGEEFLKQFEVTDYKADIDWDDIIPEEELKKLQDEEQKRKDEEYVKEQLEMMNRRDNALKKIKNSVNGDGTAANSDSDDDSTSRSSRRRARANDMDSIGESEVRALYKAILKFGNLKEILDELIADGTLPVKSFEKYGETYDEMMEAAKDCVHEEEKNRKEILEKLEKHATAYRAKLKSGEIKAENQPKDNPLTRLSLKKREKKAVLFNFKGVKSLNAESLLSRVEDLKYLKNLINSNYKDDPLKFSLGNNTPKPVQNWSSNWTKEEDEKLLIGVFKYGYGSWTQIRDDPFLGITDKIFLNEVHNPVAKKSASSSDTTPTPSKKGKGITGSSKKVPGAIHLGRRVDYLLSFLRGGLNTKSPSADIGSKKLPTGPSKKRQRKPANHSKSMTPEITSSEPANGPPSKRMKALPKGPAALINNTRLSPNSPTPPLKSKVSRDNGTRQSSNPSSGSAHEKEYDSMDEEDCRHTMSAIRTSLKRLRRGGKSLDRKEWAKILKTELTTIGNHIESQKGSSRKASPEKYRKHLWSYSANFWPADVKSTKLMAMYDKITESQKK

Take `CC(C)c1nc(CN(C)C2CCN(CCNS(C)(=O)=O)C2)no1` (stereo not given): the Percent Effect was -0.486% in [1]; 15.6% in [2]; -6.45% in [3]; -5.78% in [4]; -11.7% in [5]; 12.5% in assay [6]. The Percent Effect in [7] was 12.2%; in [8], 3.92%; in assay [9], 7.06%; in [10], -13%.

With `COc1cccc(OCC2CCCN(C(C)=O)C2)c1` (stereo not given), the Percent Effect in assay [1] is -1.78%; in assay [2], 14.7%; in [3], -3.67%; in assay [4], -0.395%; in assay [5], -3.1%; in [6] it was 25.4%. In addition, the Percent Effect was 8.14% in assay [7], 2.12% in assay [8], 15% in [9] and -24.1% in assay [10].

With `Cc1noc(C2CCN(Cc3cc(=O)n(C)c(=O)n3C)CC2)n1`, the Percent Effect in [1] was -4.76%; in [2] it was 16%; in assay [3], 3.89%; in [4], 0.602%; in [5] it was 0%; in [6], 13.2%. The Percent Effect in assay [7] is 15.2%; in [8], 3.68%; in assay [9], 12.8%; in [10], -9.16%.

On to `Cn1cnc2c1CCN(Cc1cccc(OCC(N)=O)c1)C2`, for which the Percent Effect is -0.391% in assay [1]; 15.4% in assay [2]; -8.42% in [3]; 7.42% in assay [4]; 2.46% in assay [5]; 15.3% in [6]. Besides, the Percent Effect in assay [7] is 23.1%; in [8] it was 3.35%; in assay [9] it was 18.1%; in [10] it was -7.71%.

`O=C(c1cc(C2CC2)on1)N1CCCC(n2cncn2)C1` (stereo not given): the Percent Effect in [1] is -3.26%; in assay [2] it was 15.4%; in assay [3], -20%; in assay [4] it was 9.48%; in [5], -0.82%; in assay [6], 20.7%. Also, the Percent Effect in assay [7] worked out at 15.6%; in assay [8] it was 4.31%; in [9] it was 22.9%; in assay [10], 30.2%.

As to `Cc1n[nH]c(=O)c2c(NC(=O)CN3CCCC(C(F)(F)F)C3)oc(C)c12` (stereo not given), the Percent Effect in assay [1] was 2.19%; in assay [2], 23.1%; in assay [3] it was -19.8%; in assay [4], 1.41%; in assay [5], 0%; in assay [6], 17.7%. The Percent Effect in assay [7] was -1.71%; in assay [8], 3.35%; in assay [9], 22.9%; in assay [10], -4.61%.

As for `CN(C)CCN1CCCC12CCN(C(=O)c1cnccn1)CC2`, the Percent Effect in assay [1] is -2.79%; in assay [2], 11.7%; in assay [3], 2.72%; in assay [4], 2.81%; in assay [5] it was 4.57%; in assay [6], 3.69%. Also, the Percent Effect in [7] was 0.368%; in assay [8], 7.73%; in assay [9] it was 15%; in assay [10], -6.82%.

The values are drawn from ChEMBL document CHEMBL3988442, “University of Dundee, Small-Polar-MMV Screening Library” (2021).
